This is one part of the list. The true hit rate is not given.

To fix the notation:
B1: VH:VL chains; a variant is named by its letters at X, in order (parent)
chain 1: QVQLVQSGAEVKKPGASVKVSCKASGYTFTDYXMHWVRQAPGQGLEWMGXVNPNXXXTTYNQKFEGRVTMTTDTSTSTAYMELRSLRSDDTAVYYCARXNXLDXWGQGTTVTVSS
chain 2: DIQMTQSPSSLSASVGDRVTITCSVSSSVSSIYLHWYQQKPGKAPKLLIYSTSNLASGVPSRFSGSGSGTDFTLTISSLQPEDFATYYCQVYSGYPLTFGGGTKVEIK

Variants of B1 are the subject of this assay. Nature of the assay: yeast display scFab, FACS + sequencing. To be noted: with MET. In a few lines: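 Antigen binding was called positive for sequences present in both antigen-positive samples and negative for those present only in the input. These calls came from deep sequencing, in two replicates, of round-3 sorted and input populations from a heavy-chain CDR mutant scFab yeast surface library. The library was first enriched twice magnetically on HGFR-Fc-coated Protein A beads and then by FACS, gating the top 50% antigen-positive cells after 3 h labelling at room temperature with 1 nM HGFR-Fc plus anti-Myc in PBSB with 1% milk.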
Regarding DEGTGALA, the antigen binding call is given as “no binding”. Take FKRKNSAA: the antigen binding call is listed as “no binding”. Turning to FRRGGSAA, the antigen binding call was “binds”. For the variant FKRGSSAA, the antigen binding call is listed as “binds”.

Take FRRGDSAA: the antigen binding call is reported as “binds”. For FGRGSSWA, the antigen binding call is on record as “no binding”.

FRRGSSAA: the antigen binding call is “binds”. DGERTAGV: the antigen binding call was “no binding”.

Turning to VREEGDGA, the antigen binding call is reported as “no binding”. VTTGGDGV: the antigen binding call was “no binding”. Take YTAGSDWY: the antigen binding call was “no binding”. Consider YRAGGYWY, for which the antigen binding call is “binds”. Consider YRAGGAWY, for which the antigen binding call is “binds”. For the variant YRAGGDWY, the antigen binding call is listed as “binds”. The value for DRAGDDWY was “no binding”; that for YRARGAWY was “binds”. Consider DGGTSYSV, for which the antigen binding call is on record as “no binding”. Regarding SKEAGYSV, the antigen binding call is “no binding”. Regarding VTGEDDAV, the antigen binding call is on record as “no binding”.

As to ATGANSLD, the antigen binding call is “no binding”. YRKGGAWY: the antigen binding call is recorded as “binds”. With YRAKGAWY, the antigen binding call is “binds”. Turning to YEKGGDVY, the antigen binding call is “no binding”. In the case of DGGTNDVD, the antigen binding call is reported as “no binding”.

As to DTKAASWV, the antigen binding call was “no binding”. Regarding YKERGDVF, the antigen binding call was “no binding”. As to VKKGSSLF, the antigen binding call is “binds”. Next, VKGRADSF: “no binding”; VKKESSGF: “no binding”.

In the case of YKKGSSLF, the antigen binding call was “binds”.

Consider YRKEAAWV, for which the antigen binding call is given as “binds”. Regarding YRKGGAWV, the antigen binding call is on record as “binds”. For the variant YRTADDWV, the antigen binding call is recorded as “no binding”. As to SAEGGSSA, the antigen binding call was “no binding”. Regarding FGAKTASF, the antigen binding call is “no binding”. For YAAGGDVA, the antigen binding call was “no binding”. For YRGGSDVA, the antigen binding call is on record as “binds”. For the variant YRAAGDVA, the antigen binding call was “binds”. As to YTAGSDVA, the antigen binding call is given as “no binding”. Regarding YRAGDDVA, the antigen binding call was “binds”. Next, YRAETDVA: “no binding”; VRAGDDVA: “no binding”. Regarding DRGRSDVA, the antigen binding call is reported as “no binding”.

On to VRGGSDVA, for which the antigen binding call was “no binding”. Consider DAGGGAAV, for which the antigen binding call is listed as “no binding”. With AGGGNDWV, the antigen binding call is “no binding”. For VAAKNDGA, the antigen binding call was “no binding”. As for VAKENAVA, the antigen binding call was “no binding”. Next, YRKGSSGF: “binds”. On to YGKGTSGF, for which the antigen binding call was “no binding”. The value for YRKGSSLF was “binds”; that for YTRGASWV was “no binding”; that for YETTDSWV was “no binding”. In the case of YRGASSWV, the antigen binding call is recorded as “binds”. Consider YRGGASWV, for which the antigen binding call was “binds”. Take YTKAASWV: the antigen binding call is on record as “no binding”.

In the case of YAEATDLY, the antigen binding call is on record as “no binding”. Turning to VTEGDSGV, the antigen binding call was “no binding”. With VTTGSASF, the antigen binding call is given as “no binding”. The value for DTEEGDWV was “no binding”.

Take YRRGSASD: the antigen binding call is reported as “binds”.

Consider YRRGDASD, for which the antigen binding call is recorded as “binds”.

Consider YRGEGASD, for which the antigen binding call was “binds”.

Regarding YTGTSASD, the antigen binding call is “no binding”. With DRRGDASD, the antigen binding call is on record as “no binding”. Next, YRRGSAVD: “binds”.

As to YTAAADLV, the antigen binding call is recorded as “no binding”. The value for YETEGDVF was “no binding”. The value for YRRGGASD was “binds”; that for DAGGGAVY was “no binding”; that for YRKGAALA was “binds”. Regarding YRGKGSLA, the antigen binding call was “binds”. Turning to YTGRAALA, the antigen binding call is reported as “no binding”. In the case of YRKKGDLA, the antigen binding call is on record as “no binding”. Take YRGKGALA: the antigen binding call is recorded as “binds”.

Take YRGRSALA: the antigen binding call is “binds”. On to VTGTGDGV, for which the antigen binding call is on record as “no binding”. With AETKGAVA, the antigen binding call is given as “no binding”. With DGGENAGD, the antigen binding call is on record as “no binding”. For the variant VAGGDAVV, the antigen binding call is on record as “no binding”. YRGKSALA: the antigen binding call is recorded as “binds”.

As to FAAGGAWA, the antigen binding call is recorded as “no binding”.

Regarding FRGGGAVS, the antigen binding call is given as “binds”. In the case of FAAGGAAS, the antigen binding call was “binds”.

With FAGGGFAV, the antigen binding call is given as “no binding”. As for FRGGGSVS, the antigen binding call was “binds”. As for FAAGSSGS, the antigen binding call is “no binding”. In the case of FAGGSFAS, the antigen binding call is listed as “binds”. For the variant FAGTSVGS, the antigen binding call is listed as “no binding”.

Consider FREGGAVS, for which the antigen binding call is reported as “no binding”. DTERDDAV: the antigen binding call was “no binding”. Turning to DGGTGDVF, the antigen binding call was “no binding”. In the case of FAGGGAGA, the antigen binding call is reported as “no binding”.

For the variant FAGGGASD, the antigen binding call is listed as “no binding”. FAGGGAGS: the antigen binding call is “binds”. For YTEEGDWV, the antigen binding call is given as “no binding”. Take SAAGGDVA chain 1 L45S: the antigen binding call is given as “no binding”. Next, YRKGSAGD: “binds”; YEKGGAGD: “binds”. Next, YEGGGDGD: “no binding”; YRKGSALD: “binds”; YEKGGDVD: “no binding”.

For YRRANFLD, the antigen binding call is recorded as “no binding”.

For YRKGTAGD, the antigen binding call was “binds”.

For the variant YAGEGDGA, the antigen binding call was “no binding”.

For VTTADDWV, the antigen binding call is listed as “no binding”.
